# Six1-Eya2 inh: qHTS Assay for Inhibitors of the Six1/Eya2 Interaction | Homeobox protein SIX1 (Homo sapiens) + Protein phosphatase EYA2 (Homo sapiens), … | AlphaScreen GST-Six1/His-Eya2 binding, biochemical; hits give low values | activity change, % (no concentration beside the values) | 360,000 tested, 0.56% active; in the data active = activity change below about -65%; inconclusive = mostly about -30% to -63%; note: % is set by controls: 0 for no effect and ±100 for the full control effect
#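 Homogeneous AlphaScreen proximity assay pairing GST-Six1 with His-tagged Eya2 (added as 5X mix: 250 nM and 500 nM) in 50 mM Tris pH 8.0, 300 mM NaCl, 1 mM TCEP. Glutathione donor and nickel acceptor beads; 1 h, 37 °C, dark.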
# BAZ2B block: qHTS Assay for Inhibitors of BAZ2B; Potency, µM (highest dose often 114 µM), without a hit: at the top dose activity change, negative = inhibition, most hits filed as inhibitors; AlphaScreen BAZ2B-H3K14Ac peptide displacement; 360,000 tested, 4.4% active; note: potency is the fitted concentration of half-maximal effect; % is set by controls: 0 for no effect and ±100 for the full control effect; nearly all actives have a fitted effect of over 60% in size
#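 Multi-concentration screen (max 110 uM) measuring displacement of acetylated histone H3 peptide from BAZ2B by AlphaScreen, using 50 nM protein, 50 nM peptide and 10 ug/mL streptavidin donor plus Ni-chelate acceptor beads.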
# HP1b chromo inh: HTS for Inhibitors of HP1-beta Chromodomain Interactions with Methylated Histone Tails; Chromobox protein homolog 1 (Homo sapiens), P83916; AlphaScreen HP1-beta / biotin-H3K9me3 peptide binding; Potency, µM (titrated, usually from 114 µM), inactives show at the top dose activity change, negative = inhibition, actives largely listed as inhibitors; 390,000 tested, 0.56% active; AID 540317, 2011; note: potency is the fitted concentration of half-maximal effect; nearly all actives have a fitted effect of over 70% in size
#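 AlphaScreen: HP1-beta (50 nM) preformed 30 min with biotin-H3(1-18)K9me3 peptide (50 nM) in PBS pH 7.4, 0.01% Tween-20. Compound added for 30 min at RT, then streptavidin donor/nickel chelate acceptor beads (10 ug/mL) for 30 min.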
# CtBP-E1A inh: qHTS Assay for Inhibitors of the CtBP/E1A Interaction; CtBP / adenovirus E1A interaction (AlphaScreen); AlphaScreen GST-E1A/His-CtBP binding, 1536-well; hits give low values; activity change, % (no concentration beside the values); 340,000 tested, 0.49% active; in the data active = activity change below about -65%; inconclusive = mostly about -30% to -63%; note: % is set by controls: 0 for no effect and ±100 for the full control effect
#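 GST-E1A and His-tagged CtBP (125 nM each as 5X stock) were preincubated with pin-transferred compound for 2 h at 37 °C in the dark, then glutathione donor and nickel acceptor beads were added for 1 h before AlphaScreen reading.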
# JMJD2A Tudor: qHTS Assay for Inhibitors of JMJD2A-Tudor Domain; Potency, µM (highest dose often 114 µM), without a hit: at the highest dose activity change, negative = inhibition, hits mostly inhibitors; AlphaScreen JMJD2A-Tudor / H3K4me3 peptide binding; Lysine-specific demethylase 4A (Homo sapiens), O75164; 390,000 tested, 4.4% active; note: potency is the fitted concentration of half-maximal effect; % is set by controls: 0 for no effect and ±100 for the full control effect; nearly all actives have a fitted effect of over 50% in size
# G9a block: qHTS Assay for Inhibitors of Histone Lysine Methyltransferase G9a. G9a H3K9 monomethylation, AlphaScreen, 2 h. Histone-lysine N-methyltransferase EHMT2 (Homo sapiens), Q96KQ7. Potency, µM (doses to about 102 µM), inactives show at the highest dose activity, negative = inhibition, usual class: inhibitors. 350,000 tested, 8.8% active; note: potency is the fitted concentration of half-maximal effect; % is set by controls: 0 for no effect and ±100 for the full control effect; nearly all actives have a fitted effect of over 75% in size
#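 Compounds were preincubated with 20 nM G9a for 15 min, after which biotinylated H3K9 peptide (500 nM) and SAM (20 uM) started a 2 h room-temperature reaction. Monomethylated product was quantified by antibody-based AlphaScreen chemiluminescence.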
# Starred values were filed as active, the others as inactive; ? = inconclusive; · = no result shown; [ ] = remark or other dose. Compounds with a hit are over-represented: about 10% of the library has one in this group of screens. Unless noted, calls come from the whole dose curve; as a rule, active = well fitted inhibition curve with a large enough effect; inconclusive = small, poorly fitted or top-dose-only effect; inactive = no such curve, though single readings can be large or run the other way.
SMILES,Six1-Eya2 inh,BAZ2B block,HP1b chromo inh,CtBP-E1A inh,JMJD2A Tudor,G9a block
Cn1c2cc(CO)sc2c2cnn(Cc3ccccc3F)c(=O)c21,·,·,·,·,-2%,·
COc1ccc(Cl)cc1CC=NNC(=O)c1ccncc1,-5,·,44%,-2,-7%,·
O=C1CCc2cc(S(=O)(=O)Nc3ccc(Cl)c(Cl)c3)c(F)cc2N1,·,·,·,·,-29%,·
Cc1ccc(NC(=O)COC(=O)c2ccc(S(=O)(=O)NCc3ccco3)cc2)cc1,5,2%,17%,-1,-16%,17%[12.7 µM]
CSc1ncc(Cl)c(C(=O)N(Cc2ccc(N(C)C)cc2)Cc2ccco2)n1,·,18µM*,?,·,22µM*,13µM*
COc1ccc(C(=O)N2CCc3cc(OC)c(OC)cc3C2COc2ccc3c(C)cc(=O)oc3c2)c(OC)c1 (configuration not stated),·,5%,34%,·,-2%,10%[59 µM]
CCN1/C(=C\C=C2\C(=O)N(C)C(=S)N2C)Sc2ccccc21,-15,·,?,·,-29%[11.4 µM],?
COc1ccc(NC(=O)c2cnc3sc(N4CCOCC4)nn3c2=O)c(OC)c1,·,-6%,19%,·,-8%,-19%[59 µM]
NS(=O)(=O)c1ccc(NC(=O)CSc2cn[nH]n2)cc1,6,-3%,48%,4,-6%,45µM*
N#CCCn1c(=O)c(-c2ccccc2)nc2cnc(OCc3ccccc3)nc21,·,·,·,·,·,2%[12.7 µM]
COc1cc(/C=C2/C(=O)NN(c3ccccc3)C2=O)cc(Br)c1O,4,?,-24%,·,?,40µM*
CCCCCCN1C(=O)C(O)=C(C(C)=O)C1c1ccccc1[N+](=O)[O-] (configuration not stated),16,?,15%,·,0%[11.4 µM],50µM*
CCc1ncc(CN2CCCC(C(=O)Nc3cccc(-c4cccc(C)c4)c3)C2)cn1 (configuration not stated),-2,-18%,-13%,-1,79µM*,-4%
CCOC(=O)C1CCN(c2ncnc3c2nc2n3CCCCC2)CC1,·,-4%,8%,·,-17%,9%[59 µM]
O=C(NCc1cccc(Cl)c1)c1cccc(C(F)(F)F)c1,16,25%,77%,7,36%,39%
O=C(CSc1nnc2c(n1)[nH]c1ccccc12)NCc1ccco1,-11,?,19%,·,-29%,10µM*
Cc1cccc(C(c2sc3nc(-c4ccco4)nn3c2O)N2CCOCC2)c1 (configuration not stated),·,0%,29%,·,-6%,12%[59 µM]
Cc1cc(C)c(S(=O)(=O)c2ccccc2)c(OC(=O)c2c(Cl)cccc2Cl)n1,-6,2%,13%,-3,-16%,19%[59 µM]
CCOc1ccc(CNC(=O)c2ccc3c(Cl)c4c(nc3c2)CCCC4)cc1,·,-10%,19%,·,-13%,0%[59 µM]
COc1cccc(C=C(C#N)C(=O)c2ccccc2)c1,0,·,·,8,·,·
CCc1ccc(-n2nc3cc(C)c(NC(=O)c4cc(OC)cc(OC)c4)cc3n2)cc1,·,?,6%,·,-31%,5.6µM*
O=C(N/N=C/c1ccc(-c2ccc(S(=O)(=O)Nc3ncccn3)cc2)o1)c1cc2ccccc2cc1O,-67*,18µM*,28µM*,-20,50µM*,?
Cc1cccc(C)c1Nc1nnc(SCc2nc3ccccc3s2)s1,-5,-1%,20%,-6,-29%,8.9µM*
Cc1cc(C)nc(SCC(=O)NNC(=O)c2cccs2)n1,-6,-9%,?,11,-1%,56µM*
COc1cc(OC)cc(C(=O)NC(=S)Nc2cccnc2)c1,8,-15%,15%,4,-8%[11.4 µM],?
COC(=O)c1ccc2c(c1)N(Cc1ccc(F)cc1)C(=O)c1ccccc1S2,·,3%,63%,·,2%,3%[59 µM]
